Experimental data from PubChem BioAssay AID1159580 (chemical genetic matrix, 2015).
Several values for one entry are separate records, joined by “and”; a condition that tells them apart may be missing. Equal values may be shown once. The campaign covered roughly 5,500 compounds. About 2,000 (36%) were called active. Roughly 18% stayed inconclusive and do not appear here. Rule as the data show it: active = normalized growth mostly below about 0.91 (no sharp cut-off); inconclusive = no clear call, values can overlap the other calls; inactive = mostly above about 0.92. Some of the results follow.

Experiment: chemical genetic growth profiling, strain panel (AID 1159580);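 also: tested at 20 µM; growth read once vehicle control cultures reached saturation at 30 °C; 1 = growth at the plate median or of vehicle wells; lower values mean less growth of the strain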
Details: S. cerevisiae deletion strains, growth OD

Measured: normalized growth

c1ccc2c(c1)CCCC2C1=NCCN1 (centres undefined)
inactive: locus YAL013W, strain DEP1, active compounds read low 1.01 and 1 | locus YAL021C, strain ccr4, active compounds read low 1.02 | locus YAL026C, strain drs2, active compounds read low 1.02 | locus YAL030W, strain snc1, active compounds read low 1.02 | locus YAL040C, strain CLN3, active compounds read low 1.05 | locus YBL061C, strain skt5, active compounds read low 1.02 | locus YBR009C, strain hhf1, active compounds read low 1.03 | locus YBR021W, strain FUR4, active compounds read low 1.05 | locus YBR023C, strain chs3, active compounds read low 1.02 | locus YBR171W, strain sec66, active compounds read low 1.03 | locus YBR229C, strain ROT2, active compounds read low 1.01 | locus YBR231C, strain swc5, active compounds read low 1.02 | locus YBR279W, strain paf1, active compounds read low 1.01 | locus YCL011C, strain gbp2, active compounds read low 1.02 | locus YCL016C, strain dcc1, active compounds read low 1.02 | locus YCL029C, strain bik1, active compounds read low 0.995 | locus YCL061C, strain MRC1 (second series), active compounds read low 1.01 | locus YCL069W, strain vba3, active compounds read low 1.02 | locus YCR088W, strain abp1, active compounds read low 1.02 | locus YDL005C, strain med2, active compounds read low 1.02 | locus YDL035C, strain GPR1, active compounds read low 1.02 | locus YDL040C, strain nat1, active compounds read low 1.02 | locus YDL074C, strain BRE1, active compounds read low 1.01 | locus YDL101C, strain DUN1, active compounds read low 1.01 | locus YDL134C, strain PPH21, active compounds read low 1.01 | locus YDL185W, strain tfp1, active compounds read low 0.993 | locus YDL192W, strain arf1, active compounds read low 1 | locus YDR001C, strain nth1, active compounds read low 1.01 | locus YDR069C, strain doa4, active compounds read low 1 | locus YDR101C, strain arx1, active compounds read low 0.995 | locus YDR137W, strain rgp1, active compounds read low 1.03 | locus YDR150W, strain NUM1, active compounds read low 1.01 | locus YDR159W, strain sac3, active compounds read low 1.02 | locus YDR162C, strain NBP2, active compounds read low 1.02 | locus YDR195W, strain ref2 1.01 | locus YDR297W, strain sur2, active compounds read low 1.03 | locus YDR318W, strain mcm21, active compounds read low 1.01 | locus YDR334W, strain swr1, active compounds read low 1.02 | locus YDR335W, strain msn5, active compounds read low 1.03 | locus YDR363W, strain ESC2, active compounds read low 1.02 | locus YDR388W, active compounds read low 1.01 | locus YDR392W, strain spt3, active compounds read low 1.03 | locus YDR502C, strain sam2, active compounds read low 0.991 | locus YEL003W, strain gim4, active compounds read low 1.02 | locus YEL037C, strain rad23, active compounds read low 1.03 | locus YEL061C, strain CIN8 (second series), active compounds read low 1.02 | locus YEL061C, strain CIN8, active compounds read low 1.01 | locus YER002W, strain NOP16, active compounds read low 0.992 | locus YER015W, strain faa2, active compounds read low 1.02 | locus YER016W, strain bim1, active compounds read low 1.03 | locus YER110C, active compounds read low 1.01 | locus YER111C, strain swi4, active compounds read low 1.03 | locus YER155C, strain BEM2 (second series), active compounds read low 1.04 | locus YER155C, strain BEM2, active compounds read low 1.01 | locus YER167W, strain BCK2, active compounds read low 1.01 | locus YFR010W, strain ubp6, active compounds read low 1.01 | locus YGL078C, strain dbp3, active compounds read low 0.989 | locus YGL086W, strain mad1, active compounds read low 0.998 | locus YGL167C, strain pmr1, active compounds read low 1.04 | locus YGL173C, strain kem1, active compounds read low 1.02 | locus YGL227W, strain vid30, active compounds read low 1.03 | locus YGL240W, strain doc1, active compounds read low 1.03 | locus YGL248W, strain PDE1, active compounds read low 1.01 | locus YGL253W, strain hxk2, active compounds read low 1.03 | locus YGR135W, strain pre9, active compounds read low 0.987 | locus YGR229C, strain SMI1, active compounds read low 1.02 and 1.03 | locus YGR252W, strain gcn5, active compounds read low 0.971 | locus YHR013C, strain ard1, active compounds read low 1.05 | locus YHR027C, strain rpn1, active compounds read low 1.01 | locus YHR030C, strain SLT2, active compounds read low 1.01 and 0.988 | locus YHR079C, strain IRE1 (second series), active compounds read low 1.01 | locus YHR079C, strain IRE1, active compounds read low 0.976 | locus YHR094C, strain hxt1, active compounds read low 1 | locus YHR129C, strain ARP1, active compounds read low 1.01 | locus YHR142W, strain chs7, active compounds read low 1.02 | locus YHR200W, strain rpn10, active compounds read low 0.997 | locus YIL066C, strain RNR3, active compounds read low 1.01 | locus YIL073C, strain SPO22, active compounds read low 1.02 | locus YIL125W, strain kgd1, active compounds read low 0.958 | locus YIR030C, strain dcg1, active compounds read low 0.999 | locus YJL092W, strain hpr5, active compounds read low 1.02 | locus YJL095W, strain BCK1 (second series), active compounds read low 1.02 | locus YJL095W, strain BCK1, active compounds read low 1 and 0.971 | locus YJL115W, strain asf1, active compounds read low 1.01 | locus YJL129C, strain trk1, active compounds read low 1.02 | locus YJL134W, strain LCB3, active compounds read low 1.01 | locus YJL154C, strain vps35, active compounds read low 1.02 | locus YJL164C, strain tpk1, active compounds read low 1.02 | locus YJL166W, strain qcr8, active compounds read low 1.02 | locus YJL168C, strain set2, active compounds read low 1 | locus YJL187C, strain SWE1 (second series), active compounds read low 1.02 | locus YJR043C, strain POL32, active compounds read low 1.01 | locus YJR066W, strain TOR1, active compounds read low 0.945 | locus YJR075W, strain HOC1, active compounds read low 1.01 and 0.998
